In the library only some 11% were active in any assay of this set; here they are far more common.
HCV inhibitor: qHTS Assay for Inhibitors of Hepatitis C Virus (HCV) | Huh7.5.1 HCVcc-Cre infection, luciferase reporter, 44 h | AID 651820, 2012 | 340,000 tested, 3.4% active | Potency, µM (highest dose often 41.8 µM), actives largely listed as inhibitors
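A cell-based infection assay in which seeded cells (1,000 per well) receive test compound after 4 h, are inoculated with HCVcc-Cre at approximately 0.5 moi, and are incubated 44 h before luminescence detection.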
AMA1 RON2 block: qHTS for Inhibitors of AMA1-RON; Towards Development of Antimalarial Drug Lead: Primary Screen; Plasmodium falciparum AMA1 (3D7) - RON2 peptide interaction; AlphaScreen AMA1-biotinylated RON2 peptide binding; Potency, µM (titrated, usually from 58.2 µM), most hits filed as inhibitors; 360,000 tested, 0.2% active; AID 720542, 2013; note: nearly all actives have a fitted effect of over 45% in size
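AMA1 (3D7) with his tag at 25 nM final met compounds first, then biotinylated RON2 peptide at 25 nM; detection used donor plus acceptor beads, 10 µg/mL apiece, read by AlphaScreen after 30 min at room temperature.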
Pf growth 96h: Primary qHTS for delayed death inhibitors of the malarial parasite plastid, 96 hour incubation | 320,000 tested, 6.9% active | P. falciparum luciferase reporter growth, 96 h | AID 504834, 2011 | Potency, µM (series often up to 28.7 µM), usual class: inhibitors
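96 h incubation, 37 C, 5% CO2, of luciferase-reporter P. falciparum-infected RBCs (2% hematocrit, 0.05% parasitemia final) with test compounds; endpoint luminescence.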
Pf growth 48h: Primary qHTS for delayed death inhibitors of the malarial parasite plastid, 48 hour incubation. Potency, µM (highest dose often 28.7 µM), most hits filed as inhibitors. 310,000 tested, 5.9% active. AID 504832, 2011. P. falciparum luciferase growth in erythrocytes, 48 h
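A one-generation exposure of luciferase-tagged malaria parasites in RPMI 1640/Albumax erythrocyte culture, 37 C and 5% CO2. Inhibition is inferred from decreased luminescence after adding detection reagent.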
Large screens that a line does not name were inactive; ! = a repeat was not active. Calls come from the whole dose curve; as a rule, active = well fitted curve in the direction sought with a large enough effect; inconclusive = small, poorly fitted or top-dose-only effect, or another doubt; inactive = no such curve, though single readings can be large; an effect the other way counts as inactive or inconclusive.

CN1C(=O)C(c2cn(C)c3ccccc23)(c2cn(C)c3ccccc23)c2cc(Br)ccc21	none (no result: HCV inhibitor, Pf growth 96h, Pf growth 48h)
COc1cccc(N2CCN(CC(=O)Nc3ccccc3C(=O)NCc3ccccc3)CC2)c1	HCV inhibitor inconclusive, Pf growth 96h inconclusive, Pf growth 48h 9.3µM
Cc1ccccc1Cn1nc(C)c(NC(=O)c2cc3nc(-c4ccco4)cc(C(F)(F)F)n3n2)c1C	HCV inhibitor inconclusive, Pf growth 48h 13.1µM (no result: Pf growth 96h)
CC1C/C(=N/O)C(C)CN1 (centres undefined)	none (no result: Pf growth 48h)
Cc1cccc2sc(NS(C)(=O)=O)nc12	none
COC(=O)[C@@]12C[C@@H](CC(=O)N3CCN(C(=O)c4ccco4)CC3)C(=O)N(Cc3cccc4ccccc34)C1=CCC(C)(C)C2	none (no result: HCV inhibitor, Pf growth 96h, Pf growth 48h)
CCc1c(C)nc(SCC(=O)N2CCCCC2C)[nH]c1=O (centres undefined)	Pf growth 96h 7.38µM
O=C1OC(Nc2ccc(Br)cn2)c2ccccc21 (centres undefined)	none
CN1CCCC(CC2Oc3ccccc3Sc3ccccc32)C1 (centres undefined)	HCV inhibitor 11.2µM, Pf growth 96h inconclusive, Pf growth 48h 13.1µM
COc1cc2c(cc1OC)CN(CC(=O)Nc1ccccc1C(=O)NCc1ccccc1)CC2	Pf growth 96h 2.9µM, Pf growth 48h 17µM
COc1ccccc1S(=O)(=O)Nc1cc(C)nn1-c1ccc(C)cc1	Pf growth 96h inconclusive, Pf growth 48h 2.62µM
COc1ccccc1N1C(=O)S/C(=C\c2cc(C)n(C)c2C)C1=O	HCV inhibitor inconclusive
Cc1[nH]c(-c2ccc(F)cc2)cc1C(=O)N1CCN(c2ccccc2)CC1	HCV inhibitor inconclusive
O=C(COC(=O)Cc1n[nH]c(=O)c2ccccc12)Nc1c(Cl)cccc1C(F)(F)F	none
COc1ccc(-c2cc(C(F)F)n3ncc(C(=O)N4CCN5CCCC5C4)c3n2)cc1 (centres undefined)	HCV inhibitor inconclusive, Pf growth 96h 9.3µM, Pf growth 48h inconclusive
CC1CCC(C(C)C)C(OC(=O)Cn2c(-c3ccc(F)cc3)[n+](C)c3ccccc32)C1 (centres undefined)	HCV inhibitor 10µM, Pf growth 96h inconclusive, Pf growth 48h 0.83µM
CCOC(=O)c1ccc(N2C(=O)c3n[nH]c(C)c3C2c2ccc(OC)cc2)cc1 (centres undefined)	Pf growth 96h inconclusive, Pf growth 48h inconclusive
CCN1CCN(c2cc(N3CCc4ccccc4C3)c(F)cc2[N+](=O)[O-])CC1	HCV inhibitor 4.5µM, AMA1 RON2 block inconclusive, Pf growth 48h inconclusive
Cc1cnc(C(=O)Nc2nnc(SCc3c(Cl)cccc3Cl)s2)cn1	HCV inhibitor inconclusive, Pf growth 96h 2.94µM, Pf growth 48h 2.62µM
CC12CCC(c3c(C(=O)O)nn(-c4ccc(F)cc4)c31)C2(C)C (centres undefined)	none (no result: Pf growth 96h)
CN1c2ccc([N+](=O)[O-])cc2CC2(C(=O)NC(=O)N(c3ccc(Br)cc3)C2=O)C1c1ccccc1 (centres undefined)	HCV inhibitor inconclusive, Pf growth 96h inconclusive, Pf growth 48h 1.65µM
COc1c(O)cc2oc(-c3ccc(O)cc3)cc(=O)c2c1O	none
O=C(Nc1ccc(S(=O)(=O)NCc2ccccc2)cc1)C1CCCCC1	Pf growth 96h 11.7µM
O=C(OCC(=O)c1c[nH]c2ccccc12)c1ccco1	Pf growth 96h 5.22µM
COc1ccc(CCc2nnc(CCC(=O)NCc3cnc4ccccn34)o2)cc1	Pf growth 96h 10.4µM
COC(C(=O)C(O)C(C)O)C1Cc2cc3cc(OC4CC(OC5CC(O)C(O)C(C)O5)C(O)C(C)O4)c(C)c(O)c3c(O)c2C(=O)C1OC1CC(OC2CC(OC3CC(C)(O)C(O)C(C)O3)C(O)C(C)O2)C(O)C(C)O1 (centres undefined)	Pf growth 96h 1.9µM, Pf growth 48h 0.06µM (no result: HCV inhibitor, AMA1 RON2 block)
CCCCOc1ccc(/C(N)=N/O)cc1	HCV inhibitor inconclusive, Pf growth 96h inconclusive
O=C(Nc1cccnc1)c1cc(-c2cc(Cl)ccc2O)n[nH]1	Pf growth 96h 0.74µM, Pf growth 48h inconclusive
CN(C)CCCNc1c2c(nc3ccccc13)CCC2	HCV inhibitor inconclusive, Pf growth 48h 10µM
CCOc1ccc(Br)cc1/C(C)=N\NC1=NCCN1	HCV inhibitor 4.47µM, Pf growth 48h inconclusive (no result: Pf growth 96h)
C=CCn1c(CNC(=O)c2ccccc2F)nnc1SCC(=O)NC(C)c1ccccc1 (centres undefined)	none
CCCN(CC1CC1)CC(O)c1ccccc1 (centres undefined)	Pf growth 96h 13µM, Pf growth 48h 15µM
COc1cccc(OC)c1C(=O)Nc1cc(C)nn1-c1nc2ccccc2[nH]1	HCV inhibitor 11µM, Pf growth 96h 7.4µM, Pf growth 48h 9.3µM
N=c1ccn(CC(=O)c2ccc(-c3ccccc3)cc2)cc1	HCV inhibitor 0.891µM, Pf growth 96h inconclusive, Pf growth 48h 0.828µM
Cc1cccn2c(=O)c(/C=C(\C#N)S(=O)(=O)c3ccccc3)c(Oc3ccc(Cl)cc3)nc12	HCV inhibitor inconclusive, Pf growth 96h 12µM, Pf growth 48h inconclusive
COc1ccc(Cl)cc1NC(=O)CN(C)C(=O)c1ccc(N2CCCCCC2)c([N+](=O)[O-])c1	HCV inhibitor inconclusive, Pf growth 96h inconclusive, Pf growth 48h inconclusive
COc1ccc(-[n+]2c(-c3ccccc3)cc(-c3ccc(C)cc3)cc2-c2ccccc2)cc1	HCV inhibitor inconclusive, AMA1 RON2 block inconclusive, Pf growth 48h 0.93µM
Cc1n[nH]c(C)c1CCCOc1ccccc1	none (no result: Pf growth 48h)
O=C(Nc1cnn(Cc2ccccc2)c1)c1cc2nc(-c3ccco3)cc(C(F)(F)F)n2n1	HCV inhibitor inconclusive, Pf growth 96h 11.7µM, Pf growth 48h inconclusive
S=C(NCC1CCCO1)N1CCc2ccccc2C1 (centres undefined)	none
CCNS(=O)(=O)c1ccc(CCC(=O)Nc2ccccc2)cc1	none
S=C(NCc1ccccc1)NNc1ccccc1	AMA1 RON2 block inconclusive
CC(=O)c1ccc(N2CCN(S(=O)(=O)c3cn(C)c(C)n3)CC2)cc1	Pf growth 48h inconclusive
COCc1c(C(=O)OCC(=O)N2c3ccccc3CC2C)oc2ccccc12 (centres undefined)	none
COC(=O)C(=N/Nc1ccccc1C(=O)OC)/C(C)=N/O	HCV inhibitor inconclusive
COc1cccc(NC(=S)N2CCN(S(C)(=O)=O)CC2)c1	Pf growth 96h 4.1µM
C[C@@H]1CN([C@H](C)CO)C(=O)c2cc(NS(=O)(=O)c3cn(C)cn3)ccc2O[C@H]1CN(C)C(=O)Nc1ccccc1	none (no result: Pf growth 96h, Pf growth 48h)
CCOC(=O)c1ccc2nc(C)c3c(c2c1)OC(C)C3 (centres undefined)	HCV inhibitor 10µM, Pf growth 48h inconclusive
COc1ccc(C(=O)OCC(=O)c2ccc(S(=O)(=O)N3CCCCC3)cc2)c(OC)c1	Pf growth 96h inconclusive, Pf growth 48h inconclusive
CC(C)(C)N(Cc1ccccc1)C(=O)COC(=O)CSc1ccc([N+](=O)[O-])cc1	AMA1 RON2 block inconclusive
O=C(Nc1cnn(C23CC4CC(CC(C4)C2)C3)c1)c1cnn2c(C(F)(F)F)cc(-c3ccco3)nc12	HCV inhibitor 11.2µM!, Pf growth 96h inconclusive
Cc1[nH]c2ccccc2c1C(=O)COC(=O)c1c(-c2c(F)cccc2Cl)noc1C	HCV inhibitor inconclusive, Pf growth 96h inconclusive, Pf growth 48h inconclusive
Cc1nn2c3ccccc3nc2c2ccccc12	HCV inhibitor 13µM (no result: Pf growth 48h)
CCCCCCSc1ccc([C@@H]2[C@H]3C(=O)N(CC)C(=O)[C@H]3[C@]3(C(=O)OC)CCCN23)cc1	Pf growth 96h 10µM, Pf growth 48h inconclusive
Cc1cc2nc(C3CCCN(C(=O)NCc4ccccc4)C3)[nH]c2cc1C (centres undefined)	none
CS(=O)(=O)c1ccccc1-c1nnc(NC(=O)c2cccc(N3C(=O)CCC3=O)c2)o1	none
O=S(=O)(c1ccccc1)c1cnn(-c2ccccc2)c1-c1ccc(Cl)cc1	HCV inhibitor inconclusive, Pf growth 96h 2.94µM, Pf growth 48h 11.7µM
COc1cc2c(cc1OC)CN(CC(=O)NC(=O)NCc1ccccc1)CC2	Pf growth 96h inconclusive, Pf growth 48h 9.3µM

Screening results as filed in PubChem.
